This is an account of results in PubChem BioAssay AID686979 (National Center for Advancing Translational Sciences (NCATS), 2013).

Structures are written as SMILES. About 50,000 (12%) of roughly 420,000 compounds were called active. About 26% were inconclusive and are not listed. Shown is part of a subset that was picked to be rich in actives. Values without a mark were called inactive. The call rests on the fitted dose curve; in most records, active means well fitted inhibition curve with a large enough effect; inconclusive means small, poorly fitted or top-dose-only effect; inactive means flat fitted curve, though single readings scatter.
On the % scale 0 is the no-effect control and ±100 the full control effect; potency means the concentration at half of the fitted maximal effect.

The nature of the assay: qHTS for Inhibitors of human tyrosyl-DNA phosphodiesterase 1 (TDP1): qHTS in cells in presence of CPT. Further: nearly all actives have a fitted effect of over 55% in size. The following applies: chicken DT40 Tdp1-/-;hTDP1 cells + 20 nM CPT, ATP luminescence, 48 h; series mostly up to 46.2 µM; activity change, negative = growth inhibition: at the top concentration. The gist of the method:
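Chicken DT40 Tdp1-/- cells complemented with human TDP1, 400 cells/well, exposed to compounds plus 20 nM camptothecin for at least 48 h at 37 C; viability read as ATP content by CellTiter-Glo luminescence.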
A general note: In qHTS, concentration-response curves come from the screen itself.
`Cc1ccc2c(c1)N(CCCC(=O)NCc1cccnc1)C(=O)CO2`: the “activity change, negative = growth inhibition” value was 13.5%.
On the same count and under the same terms, the figure for `Cc1nc(CC(=O)NNS(=O)(=O)c2ccc(F)c(Cl)c2)cs1` is 1.93%.
Same read-out and setting: then `CN(C)S(=O)(=O)c1ccc(Cl)c(NC(=O)COC(=O)CC(NC(N)=O)c2ccc(Cl)cc2)c1` (stereo not given), with -19.7%.
For `CCOC(=O)C1CCN(Cc2nnc(-c3cccc(Br)c3)o2)CC1`, the “activity change, negative = growth inhibition” value is -15.7%.
`CCCCc1c(-c2ccc(Cl)cc2)ncn1CCc1ccccc1OC`: the Potency is 4.61 µM (active).
`CN(CC(=O)NCCc1ccccc1)S(=O)(=O)c1cnc[nH]1`: the “activity change, negative = growth inhibition” value was -3.81%.
Regarding `C=CCC[C@H](Cc1ccc(F)cc1)C(=O)OC[C@@H](Cc1c[nH]c2ccccc12)NC(=O)[C@H](CC=C)CC(=O)N[C@H](CO)Cc1ccccc1`, the Potency was 5.8 µM (active).
Take `Cn1c(SCc2ccc(F)cc2)nnc1-c1ccncc1`: the “activity change, negative = growth inhibition” value is -10.9%.
On the same count and under the same terms, the figure for `CCOc1ccccc1-n1c(SCC(=O)NCc2ccco2)nnc1-c1ccncc1` is -3.89%; for `O=C(O)CC/C(=C\c1cc2c(cc1Br)OCO2)c1nc2ccccc2s1` it is 3.75%; for `O=C(N1CCCC1)C12CC3CC(C1)CC(C(=O)N1CCCC1)(C3)C2` it is 0.242%.
As to `CCOc1ccc(CNC(=O)c2cc(-c3ccc(Cl)s3)nc3ccccc23)cc1`, the Potency is 20.6 µM (active).
With `CCCc1nc(SCC(=O)N2CCCC2)c2c(=O)n(C)c(=O)n(C)c2n1`, the “activity change, negative = growth inhibition” value was -6.82%.
Take `CCc1nc(SCC(=O)Nc2ccccc2OC)n[nH]1`: the “activity change, negative = growth inhibition” value is 0.57%.
Same read-out and setting: the figure for `O=C(Cc1c[nH]c2ccccc12)N/N=C/c1cccc(F)c1` is -2.53%; for `O=C(CSCc1c(Cl)cccc1Cl)NN1C(=O)c2ccccc2C1=O` it is -19.9%; for `Cc1ccc(Cn2c(C)c3cnn(CC(=O)NCCN4CCOCC4)c(=O)c3c2C)cc1` it is -2.81%.
Still for that read-out and setting: the figure for `Cc1ccccc1CNC(=O)Cn1c(C)c2cnn(-c3ccccc3)c(=O)c2c1C` is -0.956%.
Turning to `O=C(Nc1nnc(SCc2ccc(Cl)cc2Cl)s1)C1COc2ccccc2O1` (stereo not given), the Potency result was “inactive”.
As for `CC1CC(C)CN(CCCNC(=O)Cn2ncc3c([nH]c4ccccc43)c2=O)C1` (stereo not given), the “activity change, negative = growth inhibition” value is 0.742%.
For `O=C(Nc1ncc2c(n1)-c1ccccc1OC2)c1ccc(Cl)cc1`, the “activity change, negative = growth inhibition” value was -18.9%.
Consider `COc1cc(NC(=O)NCC2CCN(Cc3ccc(C)cc3)CC2)cc(OC)c1OC`, for which the “activity change, negative = growth inhibition” value was -8.33%.
Same read-out and setting: the figure for `O=C1C(Cl)=C(N2CCOCC2)C(=O)N1c1ccccc1` is -20.8%.
On the same count and under the same terms, then `CCOC(=O)CNC(=O)CSc1ncccc1-c1nc2ccccc2[nH]1`, with 10.4%; and `COc1ccccc1C1=CC(=O)C[C@H](c2ccc(F)cc2)C1`, with -29.5%.
Same read-out and setting: then `CC(C)CC(=O)N1CCN(Cc2ccccc2Br)CC1`, with 0.503%; and `COc1cc(NC(=O)COC(=O)c2ccc([N+](=O)[O-])s2)cc(OC)c1OC`, with -26.9%; and `COc1cc(CO)ccc1OCC(=O)Nc1cccc2ccccc12`, with -13.7%.
For `CCOCc1nnc(NC(=O)CCS(=O)(=O)Cc2ccccc2)s1`, the Potency is 9.2 µM (active).
For the molecule `O=C(NCCCN1CCOCC1)c1cnn2c(-c3ccccc3)cc(-c3ccccc3)nc12`, the Potency was 18.4 µM (active).
The same measure, in the same setting: the figure for `CC12CN(Cc3ccccc3)CC(C)(CN(Cc3ccccc3)C1)C2=NO` is 23.1 µM (active).
Still for that read-out and setting: the entry for `CNC[C@H]1OCc2cnnn2CCCC(=O)N([C@H](C)CO)C[C@@H]1C` is “inactive”.
Consider `COc1ccc(NC2CCCN(C(=O)c3ccccc3-c3ncc[nH]3)C2)cc1` (stereo not given), for which the “activity change, negative = growth inhibition” value was -17%.
On the same count and under the same terms, then `COc1ccc(O)c(/C=N/N=C/c2cccc([N+](=O)[O-])c2)c1`, with -19.7%; and `Cc1cccc(NC(=O)c2cc(S(=O)(=O)N3CCC4(CC3)OCCO4)ccc2F)c1`, with 3.62%.
As to `Cc1c(NC(=O)Nc2cccc([N+](=O)[O-])c2)c(=O)n(-c2ccccc2)n1C`, the “activity change, negative = growth inhibition” value was 17.6%.
Consider `CCN(CC)N=Nc1cccc(NC(C)=O)c1`, for which the Potency is 11.6 µM (active).
In the case of `Cc1cccc(N2CCN(c3ccc(C(N)=O)cc3[N+](=O)[O-])CC2)c1C`, the “activity change, negative = growth inhibition” value was 5.49%.
On the same count and under the same terms, then `CSc1ccc(CNC(=O)c2ccc(NC(=O)C3=CSCCO3)cc2)cc1`, with -10.5%.
On to `COC(=O)/C=C\C(=O)Nc1cccc([N+](=O)[O-])c1`, for which the Potency was 1.03 µM (active).
Take `O=S(=O)(Cc1nnnn1-c1ccc(Br)cc1)c1ccc(F)cc1`: the “activity change, negative = growth inhibition” value is -16.3%.
Regarding `COc1ccc(-c2cc(C(F)(F)F)nc(S(C)(=O)=O)n2)cc1OC`, the Potency is 2.06 µM (active).
Turning to `CCCn1c(C(O)c2cc(OC)ccc2OC)nc2ccccc21` (stereo not given), the “activity change, negative = growth inhibition” value is -8.68%.
Still for that read-out and setting: then `COC(=O)COc1cccc2c(=O)n(CC(=O)NCCc3ccc(OC)c(OC)c3)ccc12`, with 1.3%.
Turning to `O=C(Nc1ccc(S(=O)(=O)N2CCOCC2)cc1)C1CCN(S(=O)(=O)c2ccc(Cl)cc2)CC1`, the Potency was 16.4 µM (active).
As to `CC1CCCCN1C(=O)CCS(=O)(=O)Cc1ccccc1` (stereo not given), the “activity change, negative = growth inhibition” value was -3.67%.
Turning to `CC1CCN(C(=O)/C(=C\c2ccccc2F)NC(=O)c2ccccc2)CC1`, the “activity change, negative = growth inhibition” value was 2.66%.
For the molecule `CC1CCN(C(=O)COC(=O)c2cc(S(=O)(=O)N3CCOCC3)ccc2Cl)CC1`, the “activity change, negative = growth inhibition” value is 15.1%.
Same read-out and setting: the figure for `N#CCSc1ccccc1NC(=O)CN1C(=O)NC(CCc2ccccc2)C1=O` (stereo not given) is 3.98%; for `O=C(Nc1ccc(F)cc1)C(CCc1ccccc1)N1CCN(CC(=O)N2CCCC2)CC1` (stereo not given) it is -16.7%.
